Measured values from the supplement of paper PMC13380429.

Tested on: Vero E6 infected with SARS-CoV-2
Assay: inhibition of SARS-CoV-2 cytopathic effect; higher = more antiviral protection, active = above 15
Conditions: 100 nM; 48 h

Row | Structure (SMILES) | inhibition of SARS-CoV-2 cytopathic effect
1 | CN1CC[C@@H](NC(=O)Nc2ccc(C#N)cc2)C[C@@H]1c1nc2ccccc2[nH]1 [glasdegib] | 1.05% (inactive)
2 | COc1cc(C(=O)OCCCN2CCCN(CCCOC(=O)c3cc(OC)c(OC)c(OC)c3)CC2)cc(OC)c1OC [dilazep] | -0.17% (inactive)
3 | COC(=O)[C@]12CCC(C)(C)C[C@H]1[C@H]1C(=O)C=C3[C@@]4(C)C=C(C#N)C(=O)C(C)(C)[C@@H]4CC[C@@]3(C)[C@]1(C)CC2 [Bardoxolone Methyl] | -1.03% (inactive)
4 | CC(=O)OC[C@H](N)C(=O)O [O-acetyl-L-serine] | 1.58% (inactive)
5 | CCN1C(=O)NC(c2ccccc2)C1=O (stereo not drawn) [ethotoin] | 2.41% (inactive)
6 | CN1CCCN=C1/C=C/c1cccs1 [pyrantel-pamoate] | 2.36% (inactive)
7 | O=c1ccc2ccc(O)c(O)c2o1 [daphnetin] | -2.13% (inactive)
8 | CC(C)(C)c1ccc(C(O)CCCN2CCC(C(O)(c3ccccc3)c3ccccc3)CC2)cc1 (stereo not drawn) [terfenadine] | -0.52% (inactive)
9 | COc1cc2c(Nc3ccc(Cl)c(Cl)c3F)ncnc2cc1OC[C@@H]1C[C@@H]2CN(C)C[C@@H]2C1 | -5.42% (inactive)
10 | CC/C(=C(\c1ccccc1)c1ccc(OCCN(C)C)cc1)c1ccccc1 [tamoxifen] | 0.36% (inactive)
11 | N[C@@H](C(=O)O)c1ccc(C(=O)O)c(O)c1 (racemic) [4-carboxy-3-hydroxyphenylglycine-(RS)] | 0.94% (inactive)
12 | N#C[C@@H]1C[C@@H]2C[C@@H]2N1C(=O)[C@@H](N)C12CC3CC(CC(O)(C3)C1)C2 | 0.62% (inactive)
13 | O=C(CCCN1CCC2(CC1)C(=O)NCN2c1ccccc1)c1ccc(F)cc1 [spiperone] | 0.95% (inactive)
14 | CCC[C@@H](NC(=O)N1C(=O)C(CC)(CC)[C@@H]1Oc1ccc(C(=O)N2CCN(C)CC2)cc1)c1ccc2c(c1)OCO2 | -0.09% (inactive)
15 | CC(C)c1ccc(NC(=O)Cn2cnc3c2c(=O)n(C)c(=O)n3C)cc1 | 1.39% (inactive)
16 | CN1CCc2c(c3ccccc3n2Cc2ccccc2)C1 [mebhydrolin] | 1.76% (inactive)
17 | COc1cc2c(cc1OC)C1CC(=O)C(CC(C)C)CN1CC2 (stereo not drawn) [tetrabenazine] | 1.22% (inactive)
18 | CC#CC(=O)N1CCC[C@H]1c1nc(-c2ccc(C(=O)Nc3ccccn3)cc2)c2c(N)nccn12 [acalabrutinib] | 0.31% (inactive)
19 | Fc1ccccc1CNCc1ccc(-c2ccnc3[nH]ccc23)cc1 | 0.04% (inactive)
20 | CCC/C=C1\OC(=O)C2=C1CCC=C2 [ligustilide] | 8.75% (inactive)
21 | O=C(Nc1ncc(SCCN2CCCC2)s1)[C@]1(c2ccc(S(=O)(=O)C3CC3)cc2)C[C@H]1C1CCCCC1 | -2.63% (inactive)
22 | CC12CCC(CC1=O)C2(C)C (stereo not drawn) [camphor-(+)] | -0.16% (inactive)
23 | CN[C@@H](C)[C@H](O)c1ccccc1 [ephedrine] | 1.57% (inactive)
24 | CC(=O)O[C@@H]1CC[C@@]2(C)[C@@H](CC[C@]3(C)[C@@H]2C(=O)C=C2[C@@H]4[C@@H](C)[C@H](C)CC[C@]4(C)CC[C@]23C)[C@@]1(C)C(=O)O [acetyl-11-keto-beta-boswellic-acid] | -1.26% (inactive)
25 | O=C1c2c(O)cccc2C([C@@H]2O[C@H](CO)[C@@H](O)[C@H](O)[C@H]2O)c2cc(CO)cc(O)c21 (stereo partly drawn) [aloin] | -0.43% (inactive)
26 | CC(C)(C)S(=O)(=O)N[C@H]1CC[C@H](C(=O)Nc2ccc(C(F)(F)F)cn2)CC1 [velneperit] | -0.23% (inactive)
27 | CC(C)CCC[C@@H](C)[C@H]1CC[C@H]2[C@@H]3CC=C4C[C@@H](O)CC[C@]4(C)[C@H]3CC[C@]12C [cholesterol] | 1.08% (inactive)
28 | CC1(C)O[C@@H]2[C@@H](CO[C@@]3(COS(N)(=O)=O)OC(C)(C)O[C@@H]23)O1 [topiramate] | -2.21% (inactive)
